Data published in PubChem BioAssay AID1159580 (chemical genetic matrix, 2015).
Values joined by “and” are separate entries in the source; they are usually repeats but may differ in a detail not shown here. Equal values may be shown once. Out of some 5,500 compounds screened, about 2,000 (36%) were called active. Not shown: some 18% with an inconclusive outcome. Rule as the data show it: active = normalized growth mostly below about 0.91 (no sharp cut-off); inconclusive = no clear call, values can overlap the other calls; inactive = mostly above about 0.92. The list shows a part of the results.

Test: chemical genetic growth profiling, strain panel (AID 1159580);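 also: tested at 20 µM; growth read once vehicle control cultures reached saturation at 30 °C; 1 = growth at the plate median or of vehicle wells; lower values mean less growth of the strain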
Conditions: S. cerevisiae deletion strains, growth OD

Measured: normalized growth

C=C[C@@](C)(O)CCC1C(=C)C[C@H](OC(C)=O)C2C(C)(C)CCCC12C (stereo partly specified)
inactive: locus YAL013W, strain DEP1, stronger effect = lower value 1.01 | locus YAL021C, strain ccr4, stronger effect = lower value 1.03 | locus YAL026C, strain drs2, stronger effect = lower value 1.03 | locus YAL030W, strain snc1, stronger effect = lower value 1.04 | locus YBL061C, strain skt5, stronger effect = lower value 1.03 | locus YBR009C, strain hhf1, stronger effect = lower value 1 | locus YBR021W, strain FUR4, stronger effect = lower value 0.963 | locus YBR023C, strain chs3, stronger effect = lower value 1.02 | locus YBR171W, strain sec66, stronger effect = lower value 1.01 | locus YBR229C, strain ROT2, stronger effect = lower value 0.972 | locus YBR231C, strain swc5, stronger effect = lower value 1.05 | locus YBR279W, strain paf1, stronger effect = lower value 1.02 | locus YCL011C, strain gbp2, stronger effect = lower value 1.01 | locus YCL016C, strain dcc1, stronger effect = lower value 1.01 | locus YCL029C, strain bik1, stronger effect = lower value 0.981 | locus YCL061C, strain MRC1, stronger effect = lower value 1.01 | locus YCL069W, strain vba3, stronger effect = lower value 1.03 | locus YCR088W, strain abp1, stronger effect = lower value 1.04 | locus YDL005C, strain med2, stronger effect = lower value 1.04 | locus YDL035C, strain GPR1, stronger effect = lower value 0.961 | locus YDL040C, strain nat1, stronger effect = lower value 1.03 | locus YDL074C, strain BRE1, stronger effect = lower value 0.956 | locus YDL101C, strain DUN1, stronger effect = lower value 1.01 | locus YDL185W, strain tfp1, stronger effect = lower value 0.952 | locus YDL192W, strain arf1, stronger effect = lower value 0.976 | locus YDR001C, strain nth1, stronger effect = lower value 1.03 | locus YDR069C, strain doa4, stronger effect = lower value 1.07 | locus YDR101C, strain arx1, stronger effect = lower value 0.977 | locus YDR137W, strain rgp1, stronger effect = lower value 0.99 | locus YDR150W, strain NUM1, stronger effect = lower value 1.07 | locus YDR159W, strain sac3, stronger effect = lower value 1.02 | locus YDR162C, strain NBP2, stronger effect = lower value 0.965 | locus YDR195W, strain ref2 1.06 | locus YDR297W, strain sur2, stronger effect = lower value 1.05 | locus YDR318W, strain mcm21, stronger effect = lower value 1.01 | locus YDR334W, strain swr1, stronger effect = lower value 1.04 | locus YDR335W, strain msn5, stronger effect = lower value 1.03 | locus YDR388W, stronger effect = lower value 1 | locus YDR502C, strain sam2, stronger effect = lower value 1.03 | locus YEL003W, strain gim4, stronger effect = lower value 1.02 | locus YEL037C, strain rad23, stronger effect = lower value 1.02 | locus YEL061C, strain CIN8 (second series), stronger effect = lower value 1.03 | locus YER015W, strain faa2, stronger effect = lower value 1.02 | locus YER016W, strain bim1, stronger effect = lower value 1.03 | locus YER110C, stronger effect = lower value 0.978 | locus YER111C, strain swi4, stronger effect = lower value 1.02 | locus YER155C, strain BEM2 (second series), stronger effect = lower value 0.989 | locus YER155C, strain BEM2, stronger effect = lower value 0.999 | locus YER167W, strain BCK2, stronger effect = lower value 1.01 | locus YFR010W, strain ubp6, stronger effect = lower value 1.05 | locus YGL078C, strain dbp3, stronger effect = lower value 1.03 | locus YGL086W, strain mad1, stronger effect = lower value 1.02 | locus YGL167C, strain pmr1, stronger effect = lower value 1.01 | locus YGL173C, strain kem1, stronger effect = lower value 1.04 | locus YGL227W, strain vid30, stronger effect = lower value 1.03 | locus YGL240W, strain doc1, stronger effect = lower value 1.01 | locus YGL248W, strain PDE1, stronger effect = lower value 1.02 | locus YGL253W, strain hxk2, stronger effect = lower value 1.03 | locus YGR135W, strain pre9, stronger effect = lower value 1.08 | locus YGR252W, strain gcn5, stronger effect = lower value 1.09 | locus YHR013C, strain ard1, stronger effect = lower value 1.02 | locus YHR027C, strain rpn1, stronger effect = lower value 1.04 | locus YHR030C, strain SLT2, stronger effect = lower value 0.929 | locus YHR079C, strain IRE1 (second series), stronger effect = lower value 0.982 | locus YHR079C, strain IRE1, stronger effect = lower value 0.961 | locus YHR094C, strain hxt1, stronger effect = lower value 0.985 | locus YHR129C, strain ARP1, stronger effect = lower value 1 | locus YHR142W, strain chs7, stronger effect = lower value 1 | locus YHR200W, strain rpn10, stronger effect = lower value 1.01 | locus YIL066C, strain RNR3, stronger effect = lower value 0.965 | locus YIL073C, strain SPO22, stronger effect = lower value 0.984 | locus YIL125W, strain kgd1, stronger effect = lower value 0.976 | locus YIR030C, strain dcg1, stronger effect = lower value 0.995 | locus YJL092W, strain hpr5, stronger effect = lower value 1.03 | locus YJL095W, strain BCK1 (second series), stronger effect = lower value 1.03 | locus YJL095W, strain BCK1, stronger effect = lower value 1.06 and 0.951 | locus YJL115W, strain asf1, stronger effect = lower value 1.03 | locus YJL129C, strain trk1, stronger effect = lower value 0.995 | locus YJL134W, strain LCB3, stronger effect = lower value 1 | locus YJL154C, strain vps35, stronger effect = lower value 1.03 | locus YJL164C, strain tpk1, stronger effect = lower value 0.988 | locus YJL166W, strain qcr8, stronger effect = lower value 0.982 | locus YJL168C, strain set2, stronger effect = lower value 1 | locus YJL187C, strain SWE1 (second series), stronger effect = lower value 1.03 | locus YJL187C, strain SWE1, stronger effect = lower value 1.02 | locus YJR066W, strain TOR1, stronger effect = lower value 0.931 | locus YJR075W, strain HOC1, stronger effect = lower value 1.03 | locus YKL009W, strain mrt4, stronger effect = lower value 0.956 | locus YKL068W, stronger effect = lower value 0.975 | locus YKL085W, strain MDH1 (second series), stronger effect = lower value 0.977 | locus YKL085W, strain MDH1, stronger effect = lower value 0.977 | locus YKL160W, strain elf1, stronger effect = lower value 0.995 | locus YKR001C, strain vps1, stronger effect = lower value 0.993 | locus YKR026C, strain gcn3, stronger effect = lower value 1.03 | locus YKR091W, strain srl3, stronger effect = lower value 1.03 | locus YLL001W, strain dnm1, stronger effect = lower value 0.988 | locus YLL026W, stronger effect = lower value 1.03 | locus YLL041C, strain sdh2, stronger effect = lower value 1.02 | locus YLR027C, strain aat2, stronger effect = lower value 0.992 | locus YLR039C, strain RIC1, stronger effect = lower value 1.05 | locus YLR058C, strain SHM2, stronger effect = lower value 1 | locus YLR102C, strain apc9, stronger effect = lower value 0.995 | locus YLR113W, strain HOG1, stronger effect = lower value 0.902 | locus YLR221C, strain rsa3, stronger effect = lower value 1.03 | locus YLR258W, strain gsy2, stronger effect = lower value 1.03 | locus YLR262C, strain YPT6 (second series), stronger effect = lower value 0.978 | locus YLR268W, strain sec22, stronger effect = lower value 0.975 | locus YLR320W, strain mms22, stronger effect = lower value 1.03 | locus YLR330W, strain CHS5, stronger effect = lower value 1 | locus YLR342W, strain FKS1 (second series), stronger effect = lower value 1.04 | locus YLR342W, strain FKS1, stronger effect = lower value 1.03 | locus YLR357W, strain rsc2, stronger effect = lower value 1.01 | locus YLR370C, strain arc18, stronger effect = lower value 1.02 | locus YLR371W, strain rom2, stronger effect = lower value 1.02 | locus YLR384C, strain iki3, stronger effect = lower value 1.03 | locus YLR418C, strain cdc73, stronger effect = lower value 0.98 | locus YML016C, strain PPZ1, stronger effect = lower value 0.999 | locus YML032C, strain rad52, stronger effect = lower value 0.976 | locus YML120C, strain ndi1, stronger effect = lower value 0.984 | locus YML124C, strain tub3, stronger effect = lower value 1 | locus YMR058W, strain fet3, stronger effect = lower value 1.04 | locus YMR078C, strain ctf18, stronger effect = lower value 0.987 | locus YMR125W, strain sto1, stronger effect = lower value 1.05 | locus YMR129W, stronger effect = lower value 1.02 | locus YMR205C, strain PFK2, stronger effect = lower value 0.958 | locus YMR223W, strain ubp8, stronger effect = lower value 0.986 | locus YMR231W, strain pep5, stronger effect = lower value 1.04 | locus YMR307W, strain GAS1, stronger effect = lower value 0.912 | locus YNL067W, strain RPL9B, stronger effect = lower value 1.04 | locus YNL071W, strain lat1, stronger effect = lower value 0.928 | locus YNL153C, strain GIM3, stronger effect = lower value 1.02 | locus YNL183C, strain NPR1, stronger effect = lower value 0.918 | locus YNL209W, strain ssb2, stronger effect = lower value 1.03 | locus YNL233W, strain BNI4, stronger effect = lower value 1.02 | locus YNL248C, strain rpa49, stronger effect = lower value 1.03 | locus YNL250W, strain rad50, stronger effect = lower value 0.989 | locus YNL271C, strain bni1, stronger effect = lower value 1 | locus YNL298W, strain CLA4, stronger effect = lower value 1 | locus YNL307C, strain MCK1, stronger effect = lower value 0.996 | locus YNL322C, strain KRE1 (second series), stronger effect = lower value 0.984 | locus YNR049C, strain mso1, stronger effect = lower value 1.03 | locus YNR052C, strain pop2, stronger effect = lower value 1.02 | locus YOL006C, strain TOP1, stronger effect = lower value 1.02 | locus YOL012C, strain htz1 1.3 | locus YOL147C, strain pex11, stronger effect = lower value 1 | locus YOR001W, strain rrp6, stronger effect = lower value 1.02 | locus YOR061W, strain CKA2, stronger effect = lower value 0.971 | locus YOR069W, strain VPS5, stronger effect = lower value 1.01 | locus YOR070C, strain gyp1, stronger effect = lower value 1 | locus YOR080W, strain dia2, stronger effect = lower value 1.04 | locus YOR083W, strain WHI5, stronger effect = lower value 0.976 | locus YOR106W, strain vam3, stronger effect = lower value 0.986 | locus YOR136W, strain idh2, stronger effect = lower value 1.01 | locus YOR144C, strain elg1, stronger effect = lower value 0.995 | locus YOR184W, strain ser1, stronger effect = lower value 0.928 | locus YOR231W, strain MKK1, stronger effect = lower value 0.917 | locus YOR265W, strain rbl2, stronger effect = lower value 1.04 | locus YOR270C, strain vph1, stronger effect = lower value 0.963 | locus YOR290C, strain snf2, stronger effect = lower value 0.946 | locus YOR316C, strain cot1, stronger effect = lower value 0.997 | locus YPL051W, strain arl3, stronger effect = lower value 0.996 | locus YPL078C, strain atp4, stronger effect = lower value 0.976 | locus YPL106C, strain sse1, stronger effect = lower value 1.01 | locus YPL240C, strain hsp82, stronger effect = lower value 1.02 | locus YPL256C, strain CLN2, stronger effect = lower value 0.95 | locus YPR119W, strain clb2, stronger effect = lower value 1 | locus YPR141C, strain kar3, stronger effect = lower value 0.993 | locus YPR163C, strain tif3, stronger effect = lower value 1.01 | locus YPR167C, strain met16, stronger effect = lower value 0.996 | strain wtn01, stronger effect = lower value 0.958
active: locus YDR392W, strain spt3, stronger effect = lower value 0.562
